High-throughput results: PubChem, National Center for Advancing Translational Sciences (NCATS)
The full list was thinned out, with hits kept by preference.
Methyltransferases: Primary Screen for Target Class Profiling of Small Molecule Inhibitors of Methyltransferases; AID 1745853, 2022; 25,000 compounds, 3.9% hits; calls only at 40 µM; purified enzyme, MTase-Glo SAH luminescence; stronger effect = lower value; call rule not given here
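Each enzyme was reacted with SAM and its substrate, with compounds tested once at 40 uM; SAH formed was read by MTase-Glo luminescence.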
MTase-Glo ctr: detection enzyme interference, methyltransferase counter-screen | shares compounds with Methyltransferases | MTase-Glo coupled enzymes, SAH conversion luminescence, no MTase | Potency, µM (doses to about 57.3 µM), usual class: inhibitors | 180 compounds, 6% hits | AID 1745851; active = well fitted inhibition curve with a large enough effect; inconclusive = small, poorly fitted or top-dose-only effect
Calls only; 0 = inactive; ? = inconclusive; + = active, no number.

SMILES	Methyltransferases	others
Cc1ccc(C)c(N2CCN(S(=O)(=O)c3cc4[nH]c(=O)[nH]c4cc3Br)CC2)c1	0
Cc1cccc(NC(=O)CSc2nnc3n(Cc4ccc(F)cc4)c(=O)c4ccccc4n23)c1	0
Cc1cccc(N2CCN(S(=O)(=O)c3cc4[nH]c(=O)[nH]c4cc3Cl)CC2)c1C	0
COc1ccc(-c2cc3c(cn2)CN(CCc2ccccc2)CCN3)cc1OC	+	MTase-Glo ctr=?
CCCn1c(=O)c2ccc(C(=O)NC3CCCCC3)cc2n2c(=O)n(Cc3cccc(C)c3)nc12	0
CCNC(=O)N1CC(C(=O)NCc2ccco2)CC(c2ccc(OC)c(OC)c2)C1 (stereo not drawn)	0
c1ccc(CN2CCNc3cnc(Nc4ccc(N5CCOCC5)cc4)cc3C2)cc1	+	MTase-Glo ctr=0
C=C1C(=O)OC2CC(COC(=O)C(C)C)=C(C(C)CCCOC(C)=O)[C@@H](OC(C)=O)C12 (stereo partly drawn)	0
CN1C(=O)c2cc(C(=O)NCCc3cccs3)nn2CC1(C)C(=O)NCc1ccccc1 (stereo not drawn)	0
CCc1cccc(NC(=O)Cn2nc3n(C(C)C)c(=O)c4ccc(C(=O)NCC(C)C)cc4n3c2=O)c1	0
CCN1CCN(C(=O)c2cc3n(n2)CC(C)(C(=O)NCc2ccccc2)N(C)C3=O)CC1 (stereo not drawn)	0
CC(C)CCNC(=O)C1c2c(n(C)c3ccccc23)SCC(=O)N1C1CCCCCC1 (stereo not drawn)	0
CCC(C)NC(=O)CSc1nnc2n(Cc3ccccc3)c(=O)c3ccccc3n12 (stereo not drawn)	0
Cc1cccc(-c2nnn3c2nc(NCC2CCCO2)c2ccccc23)c1 (stereo not drawn)	0
O=C(NC1CCCN(c2cc(N3CCCC3)ncn2)C1)c1ccco1 (stereo not drawn)	0
CC(=O)OC1C(O)CC2(C)C(CCC3(C)C2CC=C2C4C5(CCC(CO[C@@H]6O[C@H](CO)[C@@H](O)[C@H](O)[C@H]6O)(OC5=O)C4(C)O)C(O)CC23C)C1(C)C (stereo partly drawn)	0
CN1C(=O)c2cc3ccccc3n2CC1(C)C(=O)NCC(=O)NCc1cccc(Cl)c1 (stereo not drawn)	0
N#Cc1cc(CN2CCCC(C(=O)Nc3cccc(-c4ccc(F)cc4)c3)C2)c[nH]1 (stereo not drawn)	+	MTase-Glo ctr=0
CC(C)c1nccn1CCCNC(=O)c1ccc(-c2cccc(F)c2)nc1	+	MTase-Glo ctr=0
CC(C)OCCCn1c(=O)c2ccccc2n2c(=O)n(CC(=O)Nc3ccc(F)cc3)nc12	0
CC1CCN(c2cc(NC(=O)c3ccccc3)ncn2)CC1	0
CCCN1C(=O)c2cc3occc3n2CC1(C)C(=O)NC1CCCCCCC1 (stereo not drawn)	0
CC(C(=O)NCc1cccc(Cl)c1)n1ccc2cc(S(=O)(=O)N3CCCC3)ccc21 (stereo not drawn)	0
CC(=O)N(O)CCCCCN1C(=O)CCC1=O	0
COc1ccc([C@@H]2CN(C(=O)CCc3ccsc3)C[C@H]2N(C)C)cc1	0
SMILES	Methyltransferases	others
COc1cccc(-c2cccc(C(=O)N3C[C@H](CO)C[C@H](CN(C)C)C3)c2)c1	+	MTase-Glo ctr=0
O=C1Nc2ccccc2C12CN([S+](=O)([O-])c1ccccc1)C2	0
CCCN1C(=O)c2cc3sccc3n2CC1(C)C(=O)NC1CCCCCC1 (stereo not drawn)	0
COc1ccc2nc(C[C@@H]3C[C@@H](C(C)C)[C@H](CNC(=O)NC4CCCCC4)C=C3C)[nH]c2c1	0
C=CCNC(=O)CCCc1nnc2n3nc(-c4ccccc4)nc3c3ccccc3n12	0
CN(Cc1ccccc1)C1(C(=O)NC2CCC(O)CC2)Cc2ccccc2C1 (stereo not drawn)	+	MTase-Glo ctr=0
COc1ccc(-c2cc(-c3cnn(C)c3)cn3cncc23)cn1	+	MTase-Glo ctr=?
O=C(Nc1ccccc1)c1cc([N+](=O)[O-])ccc1Cl	0
Cn1cc(-c2ccc3c(n2)CN(Cc2ccc(F)cc2)C(=O)CO3)cn1	0
CN1C[C@H](O)C[C@H]1c1nnc2n1CCN(S(=O)(=O)c1ccccc1)CC2	0
CCOC(=O)Cc1ccc(NC(=O)N2Cc3c(sc4c3CCCC4)-n3cccc3C2c2ccc(F)cc2)cc1 (stereo not drawn)	0
C=C1[C@H](OC(C)=O)[C@H]2[C@@H](OC(C)=O)[C@](C)(OC(C)=O)C[C@]2(OC(C)=O)C(=O)[C@H](C)/C=C/C(C)(C)C(=O)[C@H](OC(=O)C(C)CC)[C@H]1OC(C)=O (stereo partly drawn)	0
Cn1cc(-c2cc3c(ccn3Cc3ccncc3)c(N3CCOCC3)n2)cn1	+	MTase-Glo ctr=0
O=C(CCC[C@@H]1[C@H]2CCCN3CCC[C@@H](CN1Cc1ccccc1)[C@@H]23)Nc1cccnc1	+	MTase-Glo ctr=0
C[C@@H]1O[C@@H](O[C@H]2[C@@H]3C=CO[C@@H](O[C@@H]4O[C@H](CO)[C@@H](O)[C@H](O)[C@H]4O)[C@@H]3[C@@]3(CO)O[C@@H]23)[C@H](O)[C@H](OC(=O)/C=C/c2ccccc2)[C@H]1O	0
O=S(=O)(O)c1ccc(Nc2ncnc3c2ncn3[C@@H]2O[C@H](CO)[C@@H](O)[C@H]2O)cc1	0
CN1CC2(CCCN(C3CCN(C(=O)c4cnccn4)CC3)C2)OC1=O (stereo not drawn)	0
O=C(O)c1cc([N+](=O)[O-])ccc1NCCCc1ccccc1	0
CSc1cccc(N2C(=O)c3cc(-c4ccco4)nn3CC2(C)C(=O)NC2CCCCCC2)c1 (stereo not drawn)	0
Cc1ccc(C)c(C(=O)Cn2nc3n(CC(C)C)c(=O)c4ccc(C(=O)NC(C)C)cc4n3c2=O)c1	0
CN(CC(=O)Nc1cccc(F)c1)S(=O)(=O)c1ccc2[nH]c3c(c2c1)CCCC3	0
COc1cccc(CNC(=O)c2c(C)noc2-c2ccccc2OC)c1	0
COc1cc(CC2(CCC(=O)N3CCC(Oc4cccc(F)c4)CC3)CCC(=O)N2)ccc1F (stereo not drawn)	0
COc1cc(O)cc(C)c1C(=O)O[C@H]1[C@@H](O)[C@@H](n2ccc(=O)[nH]c2=O)O[C@@H]1CO	0
CCCN1C(=O)c2c(C(=O)NCCc3ccccc3)ncn2CC1(C)C(=O)NCc1ccc(C)cc1 (stereo not drawn)	0
SMILES	Methyltransferases	others
COc1ccc(/C=C/C(=O)Nc2ccccc2C(=O)O)cc1OC	0
Cc1noc(C)c1C(=O)N[C@@H]1CN(c2ncccn2)C[C@H]1CN(C)C	0
CCCN1C(=O)c2c(C(=O)Nc3c(C)cccc3C)ncn2CC1(C)C(=O)NCc1ccc(OC)cc1 (stereo not drawn)	0
CC1(C(=O)NCc2ccc(F)cc2)Cn2cnc(C(=O)NCc3cccc(Cl)c3)c2C(=O)N1C1CC1 (stereo not drawn)	0
On1ncc(C2CCNCC2)c1-c1cccc(-c2ccccc2)c1	0
CC(=O)Nc1ccc(C(=O)NCc2nn(Cc3ccccc3)c3ccccc23)cc1	0
CN1CCCN(C[C@@H]2CN(C(=O)c3ccn(C)n3)C[C@@H]2CO)CC1	0
CCn1c(C2CCCN(S(=O)(=O)c3cccc4nonc34)C2)nn(C)c1=O (stereo not drawn)	0
Cc1noc(C)c1-c1cc(-c2ccc(CN(C)C)cc2)cn2cncc12	+	MTase-Glo ctr=0
CCCn1c(=O)c2ccccc2n2c(=O)n(CC(=O)Nc3ccc(OC)c(OC)c3)nc12	0
Cc1cc2c(cc3n2CC(C)(C(=O)NC2CCCCCCC2)N(CCc2ccccc2)C3=O)o1 (stereo not drawn)	0
OCC1(Cc2ccccc2)CCCN(Cc2cn[nH]c2-c2ccc(F)cc2)C1 (stereo not drawn)	+	MTase-Glo ctr=0
CC(C)Cn1c(=O)c2ccccc2n2c(SCC(=O)Nc3cc(F)ccc3F)nnc12	0
COCCCN1C(=O)c2cc3sccc3n2CC1(C)C(=O)NC1CCCCCCC1 (stereo not drawn)	0
